“And” between values parts separate entries of the source, which are not always exact repeats. Identical values can stand only once. The whole screen tested about 5,500 compounds, of which about 2,000 (36%) were called active. Roughly 18% stayed inconclusive and do not appear here. No stated cut-off is given here; in the data, active means normalized growth mostly below about 0.91 (no sharp cut-off); inconclusive means no clear call, values can overlap the other calls; inactive means mostly above about 0.92. Some of the results follow.
Assay: chemical genetic growth profiling, strain panel (AID 1159580);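 further: tested at 20 µM; growth read once vehicle control cultures reached saturation at 30 °C; 1 = growth at the plate median or of vehicle wells; lower values mean less growth of the strain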
Details: S. cerevisiae deletion strains, growth OD

Measured: normalized growth

CN1C(=O)CC[C@H]1c1cccnc1
inactive: locus YBR021W, strain FUR4, active compounds read low 1 | locus YBR229C, strain ROT2, active compounds read low 1 | locus YCL029C, strain bik1, active compounds read low 1.02 | locus YDL035C, strain GPR1, active compounds read low 1.02 | locus YDL074C, strain BRE1, active compounds read low 1.04 | locus YDL101C, strain DUN1, active compounds read low 1.01 | locus YDL134C, strain PPH21, active compounds read low 1 | locus YDL185W, strain tfp1, active compounds read low 1.03 | locus YDL192W, strain arf1, active compounds read low 1.01 | locus YDR101C, strain arx1, active compounds read low 1.05 | locus YDR150W, strain NUM1, active compounds read low 0.992 | locus YDR162C, strain NBP2, active compounds read low 1.01 | locus YDR318W, strain mcm21, active compounds read low 1.02 | locus YDR388W, active compounds read low 1.02 | locus YDR502C, strain sam2, active compounds read low 1.04 | locus YEL061C, strain CIN8, active compounds read low 0.993 | locus YER110C, active compounds read low 1.03 | locus YER155C, strain BEM2, active compounds read low 0.992 | locus YER167W, strain BCK2, active compounds read low 0.997 | locus YGL078C, strain dbp3, active compounds read low 1.03 | locus YGL086W, strain mad1, active compounds read low 1.03 | locus YGL248W, strain PDE1, active compounds read low 1.02 | locus YGR135W, strain pre9, active compounds read low 1.01 | locus YGR229C, strain SMI1, active compounds read low 1.01 | locus YGR252W, strain gcn5, active compounds read low 1.11 | locus YHR030C, strain SLT2, active compounds read low 0.997 and 1.05 | locus YHR079C, strain IRE1 (second series), active compounds read low 1.03 | locus YHR079C, strain IRE1, active compounds read low 1.04 | locus YHR094C, strain hxt1, active compounds read low 1.01 | locus YHR129C, strain ARP1, active compounds read low 0.993 | locus YHR200W, strain rpn10, active compounds read low 1.01 | locus YIL066C, strain RNR3, active compounds read low 1.01 | locus YIL073C, strain SPO22, active compounds read low 1.07 | locus YIL125W, strain kgd1, active compounds read low 1.02 | locus YIR030C, strain dcg1, active compounds read low 1.02 | locus YJL095W, strain BCK1, active compounds read low 1.01 and 1.02 | locus YJL134W, strain LCB3, active compounds read low 0.996 | locus YJL168C, strain set2, active compounds read low 1 | locus YJL187C, strain SWE1 (second series), active compounds read low 1.01 | locus YJR043C, strain POL32, active compounds read low 1.02 | locus YJR066W, strain TOR1, active compounds read low 0.992 | locus YKL009W, strain mrt4, active compounds read low 1.03 | locus YKL068W, active compounds read low 1.01 | locus YKL085W, strain MDH1 (second series), active compounds read low 1.01 | locus YKL085W, strain MDH1, active compounds read low 1.01 | locus YKL190W, strain CNB1, active compounds read low 1 | locus YKR001C, strain vps1, active compounds read low 1.03 | locus YLR039C, strain RIC1, active compounds read low 1.02 | locus YLR058C, strain SHM2, active compounds read low 1 | locus YLR102C, strain apc9, active compounds read low 1.02 | locus YLR113W, strain HOG1, active compounds read low 1.06 | locus YLR262C, strain YPT6, active compounds read low 1.04 | locus YLR268W, strain sec22, active compounds read low 1.03 | locus YLR330W, strain CHS5, active compounds read low 0.999 | locus YLR342W, strain FKS1 (second series), active compounds read low 1.01 | locus YLR371W, strain rom2, active compounds read low 0.983 | locus YLR418C, strain cdc73, active compounds read low 1.03 | locus YML016C, strain PPZ1, active compounds read low 0.993 | locus YML032C, strain rad52, active compounds read low 1.02 | locus YML124C, strain tub3, active compounds read low 1.01 | locus YMR078C, strain ctf18, active compounds read low 1.02 | locus YMR223W, strain ubp8, active compounds read low 1.01 | locus YMR263W, strain SAP30, active compounds read low 1 | locus YMR307W, strain GAS1, active compounds read low 0.998 | locus YNL067W, strain RPL9B, active compounds read low 1.01 | locus YNL183C, strain NPR1, active compounds read low 0.992 | locus YNL233W, strain BNI4, active compounds read low 1.01 | locus YNL250W, strain rad50, active compounds read low 1.02 | locus YNL271C, strain bni1, active compounds read low 1.02 | locus YNL298W, strain CLA4, active compounds read low 1.04 | locus YNL307C, strain MCK1, active compounds read low 1.03 | locus YNL322C, strain KRE1, active compounds read low 0.993 | locus YNR052C, strain pop2, active compounds read low 1.02 | locus YOL006C, strain TOP1, active compounds read low 1.04 | locus YOL012C, strain htz1 0.58 | locus YOL147C, strain pex11, active compounds read low 1.04 | locus YOR061W, strain CKA2, active compounds read low 1.01 | locus YOR069W, strain VPS5, active compounds read low 0.997 | locus YOR136W, strain idh2, active compounds read low 1.02 | locus YOR144C, strain elg1, active compounds read low 1.01 | locus YOR184W, strain ser1, active compounds read low 1.03 | locus YOR231W, strain MKK1, active compounds read low 1.04 | locus YOR316C, strain cot1, active compounds read low 1.04 | locus YPL241C, strain CIN2, active compounds read low 0.995 | locus YPL256C, strain CLN2, active compounds read low 1.16 | locus YPR119W, strain clb2, active compounds read low 1 | locus YPR141C, strain kar3, active compounds read low 1 | locus YPR163C, strain tif3, active compounds read low 1.06 | locus YPR167C, strain met16, active compounds read low 1.01 | strain wtn01, active compounds read low 1.04
